Here are results for 38 compounds from PubChem BioAssay (Tox21).

SMILES strings stand for the structures. Records with an inconclusive call do not appear. Where a call stands in place of a potency, no number is given. Active and inactive are the calls of the source. Unless noted, calls come from the whole dose curve.

The first assay in a line: qHTS assay to identify small molecule agonists of H2AX - cell viability counter screen (AID 1224847). Note: nearly all actives have a fitted effect of over 30% in size. Note: potency is the fitted concentration of half-maximal effect. To be noted: CHO-K1 viability, CellTiter-Glo luminescence, 3 h; series mostly up to 154 µM. An outline of the steps:
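CHO-K1 wt, 1000 cells/well, o/n 37C; cpds 15 conc, 3 h 37C, 0.76% DMSO; CellTiter-Glo, 30 min RT, luminescence.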
On to `CCOC(=O)c1ccc(NC(=O)CN2CCCCC2)cc1`, for which the Potency entry is “inactive”.

Regarding `C[C@@H]1[C@H](O)[C@@H](C)/C=C/C=C\C=C\C=C\C=C\C=C\C=C\[C@H](O[C@@H]2O[C@H](C)[C@@H](O)[C@H](N)[C@@H]2O)C[C@@H]2O[C@](O)(C[C@@H](O)C[C@@H](O)[C@H](O)CC[C@@H](O)C[C@@H](O)CC(=O)O[C@H]1C)C[C@H](O)[C@H]2C(=O)O` (stereo in doubt), the Potency entry was “inactive”.

Regarding `CCOc1ncc(F)c(=O)[nH]1`, the Potency entry was “inactive”.

For `CC1CCC(C(C)CS)CC1S` (centres undefined), the Potency result was “inactive”.

As for `O=CNNC=O`, the Potency result is “inactive”.

As for `CC[C@H]1OC(=O)[C@H](C)[C@@H](O[C@H]2C[C@@](C)(OC)[C@@H](O)[C@H](C)O2)[C@H](C)[C@@H](O[C@@H]2O[C@H](C)C[C@H](N(C)C)[C@H]2O)[C@](C)(O)C[C@@H](C)/C(=N\OCOCCOC)[C@H](C)[C@@H](O)[C@]1(C)O`, the Potency result is “inactive”.

Turning to `CCN(CC)c1ccc(C(=C2C=CC(=[N+](CC)CC)C=C2)c2ccc(S(=O)(=O)O)cc2S(=O)(=O)[O-])cc1`, the Potency is 12.7 µM (active).

Consider `O=C(/C=C/c1ccc([N+](=O)[O-])cc1)c1ccccc1`, for which the Potency entry was “inactive”.

Regarding `Nc1nc(-c2ccc([N+](=O)[O-])cc2)cs1`, the Potency result is “inactive”.

Take `Cc1oc(=O)oc1COC(=O)[C@@H]1N2C(=O)[C@@H](NC(=O)[C@H](N)c3ccccc3)[C@H]2SC1(C)C`: the Potency result is “inactive”.

As to `CC(C)(C)S`, the Potency result was “inactive”.

`C1=CCC2CC=CC2C1` (centres undefined): the Potency result is “inactive”.

For `COc1cc(OC)c2ccc(=O)oc2c1`, the Potency result was “inactive”.

For `CC(C)C1CCC(C(=O)N[C@H](Cc2ccccc2)C(=O)O)CC1` (some centres undefined), the Potency entry is “inactive”.

In the case of `CCCCCCOC(=O)CCCCC`, the Potency entry was “inactive”.

On to `C[C@@H]1C[C@H]2[C@@H]3CCC4=CC(=O)C=C[C@]4(C)[C@@]3(F)[C@@H](O)C[C@]2(C)[C@@]1(O)C(=O)COP(=O)(O)O`, for which the Potency result is “inactive”.

Take `CCCCCCCCCCCCCCCC(=O)OCC`: the Potency entry is “inactive”.

Regarding `CC(C)COC(=O)c1ccc(O)cc1`, the Potency result was “inactive”.

As for `COc1ccc(C(=O)NCc2ccc(OCCN(C)C)cc2)cc1OC`, the Potency entry was “inactive”.

Regarding `CC(=O)NNC(C)=O`, the Potency result is “inactive”.

As for `CCC(CO)(CO)CO`, the Potency entry is “inactive”.

Consider `COc1ccc(-n2nc(C(F)F)cc2-c2ccc(S(C)=O)cc2)cc1` (centres undefined), for which the Potency entry was “inactive”.

`C=CC(=O)NC(C)C`: the Potency entry was “inactive”.

On to `CC(=O)OCCC(C)CC(C)(C)C` (centres undefined), for which the Potency entry is “inactive”.

Turning to `CCCCOC(=O)CCCCC(=O)OCCCC`, the Potency result is “inactive”.

In the case of `CCCCC(CC)COS(=O)(=O)O` (centres undefined), the Potency result was “inactive”.

With `COC(C)(C)OC`, the Potency result is “inactive”.

Turning to `COc1ccc(C2C(=O)c3ccccc3C2=O)cc1`, the Potency entry was “inactive”.

As to `Cc1ccc(S(=O)(=O)NC(=O)NC2CCCCC2)cc1`, the Potency result was “inactive”.

As to `CC1=CC[C@@]23C[C@@H]1C(C)(C)[C@@H]2CC[C@H]3C`, the Potency result was “inactive”.

Consider `CCCCCCC(O)CCOC(C)=O` (centres undefined), for which the Potency result was “inactive”.

Turning to `CC(=O)C(=O)CC(C)C`, the Potency result was “inactive”.

Take `O=C(O)CCS`: the Potency result was “inactive”.

For the compound `CC(=O)c1ccc[nH]1`, the Potency result is “inactive”.

As for `CC(C)(O)CCc1ccccc1`, the Potency entry is “inactive”.

On to `COc1ccc(C)cc1`, for which the Potency result was “inactive”.

Take `CCN(CC)C(=O)N1CCN(C)CC1`: the Potency entry was “inactive”.

A short description of the next assay: qHTS assay to identify small molecule antagonists of the estrogen related receptor (ERR) signaling pathway from Tox21 library (AID 1224848; active = well fitted inhibition curve with a large enough effect in the repeat runs; note: nearly all actives have a fitted effect of over 50% in size; note: potency is the fitted concentration of half-maximal effect). Particulars: ERR reporter cell line, luciferase antagonist mode, 18 h; series mostly up to 92.4 µM. An outline of the steps:
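Reading was by luminescence 30 min after ONE-Glo addition. Before that, ERR cells at 2,000 per well had rested 6 h at 37 C/5% CO2 and then received pin-tooled compounds in DMSO for 18 h at 37 C.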
`CCOC(=O)c1ccc(NC(=O)CN2CCCCC2)cc1`: the Potency result is “inactive”.

On to `CC1CCC(C(C)CS)CC1S` (centres undefined), for which the Potency result is “inactive”.

In the case of `CCN(CC)c1ccc(C(=C2C=CC(=[N+](CC)CC)C=C2)c2ccc(S(=O)(=O)O)cc2S(=O)(=O)[O-])cc1`, the Potency is 9.69 µM (active).

For `Cc1oc(=O)oc1COC(=O)[C@@H]1N2C(=O)[C@@H](NC(=O)[C@H](N)c3ccccc3)[C@H]2SC1(C)C`, the Potency entry is “inactive”.

As to `CC(C)(C)S`, the Potency result was “inactive”.

Consider `C1=CCC2CC=CC2C1` (centres undefined), for which the Potency entry is “inactive”.

For the compound `COc1ccc(C(=O)NCc2ccc(OCCN(C)C)cc2)cc1OC`, the Potency entry is “inactive”.

Turning to `CC(=O)NNC(C)=O`, the Potency result is “inactive”.

For the compound `O=C(O)c1cc(Cl)cc(Cl)c1O`, the Potency result was “inactive”.

`C=CC(=O)NC(C)C`: the Potency entry was “inactive”.

For the compound `CC(=O)OCCC(C)CC(C)(C)C` (centres undefined), the Potency entry is “inactive”.

Turning to `CCCCOC(=O)CCCCC(=O)OCCCC`, the Potency result is “inactive”.

Turning to `CCCCC(CC)COS(=O)(=O)O` (centres undefined), the Potency entry is “inactive”.

As to `COC(C)(C)OC`, the Potency entry was “inactive”.

For the compound `COc1ccc(C2C(=O)c3ccccc3C2=O)cc1`, the Potency entry is “inactive”.

On to `CCCCCCC(O)CCOC(C)=O` (centres undefined), for which the Potency result was “inactive”.

In the case of `O=C(O)CCS`, the Potency result was “inactive”.

Consider `CCN(CC)C(=O)N1CCN(C)CC1`, for which the Potency entry is “inactive”.

The nature of the next assay: qHTS assay to identify small molecule agonists of the estrogen related receptor (ERR) signaling pathway from Tox21 library (AID 1224849). Note: nearly all actives have a fitted effect of over 15% in size. To be noted: ERR reporter cell line, ONE-Glo luciferase, 18 h; at 92.4 µM (top of the series) unless noted. An outline of the steps: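 Agonist signal is luciferase luminescence from an ERR reporter cell line treated 18 h at 37 C with DMSO-dissolved compounds, read 30 min after ONE-Glo addition at room temperature.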
On the technique in general: qHTS replaces the single test concentration by a dilution series.
Turning to `CCOC(=O)c1ccc(NC(=O)CN2CCCCC2)cc1`, the activity change, positive = activation is 5.71% [at 42.5 µM] (inactive).

Regarding `CC1CCC(C(C)CS)CC1S` (centres undefined), the activity change, positive = activation was 4.8% (inactive).

Take `CC[C@H]1OC(=O)[C@H](C)[C@@H](O[C@H]2C[C@@](C)(OC)[C@@H](O)[C@H](C)O2)[C@H](C)[C@@H](O[C@@H]2O[C@H](C)C[C@H](N(C)C)[C@H]2O)[C@](C)(O)C[C@@H](C)/C(=N\OCOCCOC)[C@H](C)[C@@H](O)[C@]1(C)O`: the activity change, positive = activation was -14.4% [at 42.5 µM] (inactive).

For the compound `CCN(CC)c1ccc(C(=C2C=CC(=[N+](CC)CC)C=C2)c2ccc(S(=O)(=O)O)cc2S(=O)(=O)[O-])cc1`, the activity change, positive = activation is -60.1% (inactive).

In the case of `Cc1oc(=O)oc1COC(=O)[C@@H]1N2C(=O)[C@@H](NC(=O)[C@H](N)c3ccccc3)[C@H]2SC1(C)C`, the activity change, positive = activation was 1.21% [at 42.5 µM] (inactive).

In the case of `CC(C)(C)S`, the activity change, positive = activation is 4.53% (inactive).

Take `C1=CCC2CC=CC2C1` (centres undefined): the activity change, positive = activation was 1.2% (inactive).

With `COc1ccc(C(=O)NCc2ccc(OCCN(C)C)cc2)cc1OC`, the activity change, positive = activation is -0.159% [at 42.5 µM] (inactive).

Turning to `CC(=O)NNC(C)=O`, the activity change, positive = activation is 2.66% (inactive).

On to `O=C(O)c1cc(Cl)cc(Cl)c1O`, for which the activity change, positive = activation is 0.37% (inactive).

For the compound `C=CC(=O)NC(C)C`, the activity change, positive = activation was 4.77% (inactive).

As for `CC(=O)OCCC(C)CC(C)(C)C` (centres undefined), the activity change, positive = activation is 4.15% (inactive).

Turning to `CCCCOC(=O)CCCCC(=O)OCCCC`, the activity change, positive = activation is -0.363% (inactive).

As for `CCCCC(CC)COS(=O)(=O)O` (centres undefined), the activity change, positive = activation was 3.39% (inactive).

With `COC(C)(C)OC`, the activity change, positive = activation is 2.58% (inactive).

Consider `COc1ccc(C2C(=O)c3ccccc3C2=O)cc1`, for which the activity change, positive = activation was 13.1% [at 42.5 µM] (inactive).

As for `CCCCCCC(O)CCOC(C)=O` (centres undefined), the activity change, positive = activation is -0.596% [at 240 µM] (inactive).

Take `O=C(O)CCS`: the activity change, positive = activation was 4.53% (inactive).

Consider `CCN(CC)C(=O)N1CCN(C)CC1`, for which the activity change, positive = activation was 6.11% [at 42.5 µM] (inactive).
